# Screen size: about 330,000 compounds; about 5,800 (1.8%) were called active. The sample as a whole holds a higher share of actives than the screen did. Unmarked numbers belong to inactive results.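 How the source made its calls: active means inhibition above about 50% at the single tested dose (limit read from the data); inactive means the rest.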
# Molecular target: Sentrin-specific protease 6 (Homo sapiens) (UniProt Q9GZR1)
# Assay: SENP6 protease inhibitors, primary screen, biochemical, luminescence, uHTS (AID 2599);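 further: plate controls were DMSO wells with enzyme for no effect and DMSO wells lacking enzyme for full effect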
# Details: Recombinant SENP6 catalytic domain, aminoluciferin luminescence; at 10 µM; active compounds read high
# Chain of Sentrin-specific protease 6 (Homo sapiens) (Q9GZR1 628-1112 limits assumed): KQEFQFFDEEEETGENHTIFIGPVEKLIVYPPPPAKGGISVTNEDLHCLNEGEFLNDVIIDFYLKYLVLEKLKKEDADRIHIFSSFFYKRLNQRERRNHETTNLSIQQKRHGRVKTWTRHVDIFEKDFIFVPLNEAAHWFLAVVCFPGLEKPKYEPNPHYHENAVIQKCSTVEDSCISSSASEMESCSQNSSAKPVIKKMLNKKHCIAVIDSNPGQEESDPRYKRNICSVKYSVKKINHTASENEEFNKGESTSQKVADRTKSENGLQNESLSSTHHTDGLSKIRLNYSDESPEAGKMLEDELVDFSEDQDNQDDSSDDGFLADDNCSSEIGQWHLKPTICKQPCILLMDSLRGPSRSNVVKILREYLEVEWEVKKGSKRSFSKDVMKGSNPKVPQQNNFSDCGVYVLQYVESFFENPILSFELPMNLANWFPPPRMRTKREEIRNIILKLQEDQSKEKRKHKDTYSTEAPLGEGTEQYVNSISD
row,Structure (SMILES),inhibition
1,COc1cc(NC(=O)CSc2ccc(-c3cccnc3)nn2)cc(OC)c1,4.11%
2,COc1cccc(C(=O)NNC(=O)c2cccc(F)c2)c1,0.598%
3,CCOc1ccc(-n2c(SCC(N)=O)nnc2-c2ccco2)cc1,-12.9%
4,COc1cc(C(=O)OC2CCOC2=O)c([N+](=O)[O-])cc1OC (stereo unspecified),-15.4%
5,C=CCC(NC(=O)Cc1ccccc1)C(=O)NCCC (stereo unspecified),-9.67%
6,CSc1cccc(NC(=S)N(C(C)C)C(C)c2ccccn2)c1 (stereo unspecified),4.01%
7,CC(C(=O)N1CCc2ccccc21)N(C)CC(=O)Nc1ccc(F)cc1 (stereo unspecified),-18.7%
8,O=C(CCC(=O)c1cccs1)Nc1nc2ccccc2s1,-6.28%
9,COC(=O)c1ccc(NCC(=O)c2ccccc2)cc1,95.5% (active)
10,CN(C)S(=O)(=O)c1ccc(N2CCCC2)c(C(=O)Nc2cccc(F)c2)c1,-13.9%
11,O=C(Nc1ccn(Cc2ccccc2)n1)c1n[nH]c([N+](=O)[O-])c1Cl,98.2% (active)
12,O=C(Nc1ccccc1Cl)Nc1cccc2cccnc12,58.1% (active)
13,CCOc1ccccc1C(=O)NC1CC2CCCC(C1)N2Cc1ccccc1 (stereo unspecified),7.09%
14,COc1cccc(-c2nc3cc(C)ccc3o2)c1,97.8% (active)
15,O=C(CN1CCN(c2ccccc2F)CC1)c1ccc2c(c1)OCO2,-2.86%
16,CCOC(=O)C(C)N(c1ccccc1Cl)S(C)(=O)=O (stereo unspecified),14.8%
17,C/C=C/c1ccc(OCC(O)CN2CCCCCCC2)c(OC)c1 (stereo unspecified),1.7%
18,CCc1ccc(NC(=O)CN2C(=O)CSC2=O)cc1,3.31%
19,CN(C)C(=O)CSc1n[nH]c(-c2ccco2)n1,0.308%
20,CCCn1nnc(NC(=O)COc2ccc(CC)cc2)n1,1.27%
21,O=C(CN(c1ccc2c(c1)OCCO2)S(=O)(=O)c1ccccc1)Nc1ccc2c(c1)OCO2,12.2%
22,COc1ccc([N+](=O)[O-])cc1N(CC(=O)Nc1ccccc1C(=O)N1CCOCC1)S(C)(=O)=O,-14.4%
23,CCC(C)Cn1c(O)cc2nn(-c3nc4ccccc4s3)c(=O)c-2c1C (stereo unspecified),-3.5%
24,CC(C)n1c(COc2ccccc2)nc2ccccc21,-4.84%

row,Structure (SMILES),inhibition
1,COc1ccc2oc(C(=O)NCC(Cc3ccccc3)N(C)C)c(C)c2c1 (stereo unspecified),-20.2%
2,OCCC#Cc1ccc(CN2CCN(Cc3ccsc3)C(CCO)C2)cc1 (stereo unspecified),-21.1%
3,O=C(Nc1nnc(C2CC2)s1)c1ccccn1,69.2% (active)
4,CC(=O)Nc1nc(N(C)C)nc(N(C)C)n1,-13.9%
5,O=C(Nc1ccc(NC(=O)c2ccco2)c(Cl)c1)c1cccc([N+](=O)[O-])c1,14.1%
6,O=C(NCc1ccccc1CN1CCCC1)c1cccc(S(=O)(=O)Nc2ccc(F)cc2)c1,18.3%
7,O=S(=O)(c1ccc(Br)cc1)N1CCC(c2nc3ccccc3[nH]2)CC1,-3.25%
8,C/C(=N\NC(=O)c1ccc(C)cc1)C1C(=O)c2ccccc2C1=O,92.3% (active)
9,CCC(=O)Nc1ccc(C(=O)Nc2cccc(OC)c2)cc1,51.2% (active)
10,CC(Oc1cccc(Cl)c1)C(=O)NC1CC(C)(C)NC(C)(C)C1 (stereo unspecified),0.854%
11,C[n+]1ccc(C(=O)NCc2ccccc2)cc1,-12.9%
12,CCOc1ncccc1C(=O)N(C)CC(=O)Nc1ccc(F)cc1,-13.5%
13,CCOC(=O)CSc1nnc(-c2ccc([N+](=O)[O-])cc2)o1,2.93%
14,Cc1ccc(-c2nc(-c3cccnc3)sc2CC(=O)Nc2ccc(C)c(Cl)c2)cc1,-22%
15,Cc1ccc(CNC(=O)CC2Sc3ccccc3NC2=O)cc1 (stereo unspecified),-4.12%
16,CCOc1ccc(NC(=S)NC(=O)/C=C/c2ccc(OC)cc2)c([N+](=O)[O-])c1,-2.86%
17,Cc1ccc(S(=O)(=O)N2CCN(C(=O)CN3C(=O)NC(C)(c4ccc(Cl)cc4)C3=O)CC2)c(C)c1 (stereo unspecified),-2.29%
18,CN(CC(=O)Nc1ccc(Cl)cc1)C(=O)c1ccc(COc2ccccc2)cc1,18.3%
19,O=C(O)CSc1nccn1-c1cccc(Cl)c1,-22.5%
20,CC(NC(=O)COC(=O)c1ccc2ccccc2n1)c1ccccc1 (stereo unspecified),-2.28%
21,CCc1ccc(C(=O)COC(=O)c2ccco2)cc1,66.8% (active)
22,CN(c1ccc2nc3ccccc3c(=O)n2n1)C1CCCCC1,93.7% (active)
23,CC(=O)O[C@H]1c2ccccc2-c2ccccc2[C@@H]1OC(C)=O,8.21%
24,O=C(Oc1ccc(Br)cc1C(=S)N1CCOCC1)c1cccc([N+](=O)[O-])c1,-3.34%

row,Structure (SMILES),inhibition
1,Cc1cccc(Nc2ccccc2C(=O)NCc2ccco2)c1C,2.61%
2,Cc1ccc(S(=O)(=O)C(C#N)c2nc3ccccc3nc2N2CCCC2)cc1C (stereo unspecified),75.9% (active)
3,CCCCSc1nnc(-c2ccc(C)cc2)o1,50.8% (active)
4,CC1(C)O[C@@H]2[C@H](O1)[C@@H](COS(=O)(=O)O)O[C@H]2n1ccc(=O)[nH]c1=O,-11.6%
5,Cc1cc(C)c(C#N)c(SCC(=O)N(CC(C)C)C2CCS(=O)(=O)C2)n1 (stereo unspecified),-11.7%
6,Cc1cc(O)c(NC(=O)c2ccc(C)c([N+](=O)[O-])c2)cc1C,-1.6%
7,Cc1onc(C(=O)Nc2ccc3c(c2)OCO3)c1[N+](=O)[O-],0.864%
8,COc1ccc(COC(=O)c2n[nH]c3ccccc23)cc1F,-5.01%
9,COC(=O)c1c(CCl)noc1C(=O)NC(C)C,15.8%
10,N#CCCN(C(=O)COC(=O)c1ccc2c(c1)OCCO2)c1ccccc1,6.71%
11,CC(=O)Nc1ccccc1NC(=O)c1cc(C)cc(C)c1,3.76%
12,O=C(Nc1ccn(Cc2ccccc2F)n1)c1ccc(COc2ccc(Cl)cc2Cl)o1,25.5%
13,Cc1ccc(-n2[nH]c(C)c(/C=N/NC(=O)c3cccc([N+](=O)[O-])c3)c2=O)cc1C,27.4%
14,c1ccc(CN=C2Nc3ccccc3CS2)nc1,52.5% (active)
15,CC[C@]1(c2ccccc2OC)C(=O)N(C(=O)OC)N1C(=O)OC,0.734%
16,COc1ccc(N2CCN(C(=O)c3ccc4c(Cl)c5c(nc4c3)CCCC5)CC2)cc1,-0.317%
17,CC(=O)Nc1ccc(S(=O)(=O)NNC(=O)CCc2ccccc2)cc1,-9.47%
18,COc1cc(/C=N/Nc2nc3ccccc3s2)ccc1O,85.4% (active)
19,CSCCC(NC(=O)COc1ccccc1)C(=O)Nc1ccc(C)cc1 (stereo unspecified),-14.9%
20,O=C(O)CS/C(=C\c1ccc(F)cc1)c1nc2ccccc2s1,-11.1%
21,O=c1oc2cc(O)ccc2cc1-c1ccc(F)cc1,98% (active)
22,O=[N+]([O-])c1c(NCCO)cc(Sc2nc3ccccc3s2)c2nonc12,79.3% (active)
23,CCOc1ccc(CN2CCN(Cc3ccc4cc(F)ccc4n3)CC2CCO)cc1 (stereo unspecified),9.04%
24,O=C(Nc1ccc(N2CCOCC2)cc1)c1ccc2c(c1)OCO2,25.4%

row,Structure (SMILES),inhibition
1,CC1(C)CC(=O)c2c(n(S(=O)(=O)c3ccccc3)c3ccc(NS(=O)(=O)c4ccccc4)cc23)C1,6.92%
2,OCCNc1nc(Nc2ccc(Cl)c(Cl)c2)nc2ccccc12,13.5%
3,CCNC(=O)CC1C(=O)N(c2ccc(OC)cc2)C(=O)N1CCOC (stereo unspecified),-17.8%
4,COc1ccc(NC(=O)C2COc3ccccc3O2)cc1 (stereo unspecified),2.57%
5,N=c1c2c3c(sc2ncn1N)CCCCC3,-21.7%
6,Cc1ccc(C(=O)c2c(NC(=O)c3ccccc3)sc(C)c2C)cc1,-6.69%
7,Cc1ccc(NC(=O)c2ccccn2)cc1S(=O)(=O)N1CCOCC1,-7.58%
8,COc1ccccc1NC(=O)c1c(Br)cnn1C,-0.608%
9,CCOc1cc2[nH]c(=S)n(CCCN3CCCC3=O)c(=O)c2cc1OCC,-8.53%
10,O=S(=O)(c1ccc(Br)c2ccccc12)N1CCOCC1,-3.67%
11,O=C(/C=C/c1ccc2c(c1)OCO2)NCc1cn2cc(Cl)ccc2n1,-4.65%
12,Cc1cc(C(=O)N/N=C/c2ccc(N3CCOCC3)cc2)c(C)o1,84.3% (active)
13,Cc1ccc2cc(/C=N/Nc3ccc(C(=O)O)cc3)c(Cl)nc2c1,-25%
14,O=C(CCNC(=O)c1ccc(Cl)cc1)NC1CCCc2ccccc21 (stereo unspecified),2%
15,O=C(Nc1ccc(-c2csc(Nc3cccc(C(F)(F)F)c3)n2)cc1)c1cccc(C(F)(F)F)c1,-9.78%
16,O=C(CCN1CCc2ccccc2C(O)(c2ccccc2)C1)c1ccc2c(c1)OCCO2 (stereo unspecified),-26.4%
17,Cc1cccc(NC(=O)C2CCCN(C(=O)NCc3ccccc3)C2)c1C (stereo unspecified),8.32%
18,Cn1ncc(Br)c1C(=O)NCc1cccs1,-1.6%
19,Cc1ccc(NC(=O)CCOc2ccccc2)cc1S(=O)(=O)Nc1ccccc1Cl,1.1%
20,COc1ccccc1N1CCN(C(=O)CCS(=O)(=O)c2ccc3c(c2)NC(=O)C(C)S3)CC1 (stereo unspecified),4.9%
21,CC(C)[C@H](NC(=O)N1CC(=O)Nc2ccccc21)C(=O)N[C@@H](Cc1c[nH]c2ccccc12)C(=O)O,-5.26%
22,c1ccc2sc(NN=C3CCCC3)nc2c1,84.1% (active)
23,Cc1cccc(NS(=O)(=O)c2cccc(C(=O)NNC(=O)c3ccccc3O)c2)c1,64.3% (active)
24,CCOc1ccc(NC(=O)COc2ccc(S(=O)(=O)N3CCCC3)cc2)cc1,-19.8%
